Screens: PubChem, Broad Institute
C diff HTS: blocks growth of Clostridium difficile. Clostridium difficile clinical isolate growth, OD600, 24 h; active compounds read low. growth activity, negative = inhibition, % at 16 µg/mL (by protocol). actives 0.25% (n = 86,000). AID 1259249;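 active means mean growth activity at or below -80% and every replicate also at or below -80%; inconclusive means mean at or below -80% but some replicate above -80%; inactive means mean growth activity above -80%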
T cruzi growth-1: inhibitors of T. cruzi proliferation; T. cruzi beta-gal in NIH3T3, GalScreen luminescence, 90 h; inhibition, % at 8.34 µM; actives 5.9% (n = 77,000); AID 624255;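 active means mean inhibition above about 93%, with at least 55% of replicates each passing it, limit read from the data, passing the limit was not always enough; inconclusive means only one of those two conditions holds; inactive means neither condition holds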
Pf Dd2 inh: inhibitors of Plasmodium falciparum Dd2 growth. P. falciparum Dd2 growth, SYBR Green, 72 h; active compounds read low. activity change, % at 10 µM. actives 2.3% (n = 94,000). AID 1159554; in the data active means activity change below about -80%; inconclusive means no clear call, values can overlap the other calls
T cruzi growth-2: Trypanosoma cruzi proliferation inhibition | shares compounds with T cruzi growth-1 | T. cruzi beta-gal in NIH3T3, GalScreen luminescence, 90 h | inhibition, % at 8.35 µM | actives 72% (n = 5,600);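 active means mean replicate inhibition above about 95% and at least 55% of replicates individually reaching it, limit read from the data; inconclusive means only one of the two criteria is met; inactive means neither criterion is met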
T cruzi growth-3: blocks T. cruzi growth in NIH3T3 host cells. shares compounds with T cruzi growth-1. T. cruzi beta-gal in NIH3T3, GalScreen luminescence, 90 h. inhibition, % at 2.09 µM. actives 21% (n = 5,600);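 active means mean inhibition above about 95%, with at least 55% of replicates also reaching it, limit read from the data; inconclusive means meets just one of the two conditions; inactive means meets neither condition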
NIH3T3 tox: cytotoxicity in mouse NIH/3T3 fibroblasts; actives 14% (n = 5,600); NIH/3T3 viability, CellTiter-Glo ATP luminescence, 90 h; cytotoxicity (signal decrease), % at 8.35 µM; shares compounds with T cruzi growth-1;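 active means mean signal decrease across replicates above about 35% based on untreated-well scatter, with enough replicates individually passing, limit read from the data; inconclusive means no rule stated though some were filed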
NIH3T3 tox 2: NIH/3T3 (mouse) viability loss; inhibition, % at 24.9 µM; NIH/3T3 viability, CellTiter-Glo ATP luminescence, 90 h; shares compounds with T cruzi growth-1; AID 651744; actives 56% (n = 5,600);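 active means mean loss of cell viability signal at or above a set limit, and enough replicates individually reaching it; inconclusive means meets only the mean limit or only the replicate share; inactive means meets neither condition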
Of the large screens only hits and unclear results are named; the others gave an inactive call (follow-up assays come after a bar, where shown); ! = not active in a repeat. The list is not random: actives were taken first. Their share in the collection is about 6.8%.

C/C=C/c1ccccc1[C@@H]1[C@@H](CO)N(c2ncc(CC)s2)[C@H]1C#N	none (no result: T cruzi growth-1)
C[C@H]1CCCCO[C@@H](CN(C)C(=O)Nc2ccc(F)cc2)[C@@H](C)CN([C@@H](C)CO)C(=O)c2cc(NC(=O)Nc3ccccc3)ccc2O1	none
O=C(Nc1ccccc1F)N1CCCCN2[C@H](CO)[C@H](c3ccc(/C=C/c4ccccc4)cc3)[C@H]2C1	none
C[C@H](CO)N1C[C@H](C)[C@@H](CN(C)C(=O)Nc2cccc3ccccc23)OCCCC[C@H](C)Oc2ccc(NC(=O)CCC(F)(F)F)cc2C1=O	none
Cc1ccccc1-c1ccc([C@H]2[C@@H](CO)N3CCCCN(C(=O)c4cccnc4)C[C@@H]23)cc1	T cruzi growth-1 103 | T cruzi growth-2 99 | T cruzi growth-3 102 | NIH3T3 tox 38 | NIH3T3 tox 2 49
COc1cccc(CNC(=O)[C@H]2[C@H](CO)[C@H]3Cn4c(cccc4=O)[C@@H]2N3C(=O)C2CCCCC2)c1	T cruzi growth-1 157.3 (no result: Pf Dd2 inh) | T cruzi growth-2 inactive | T cruzi growth-3 inactive | NIH3T3 tox inactive | NIH3T3 tox 2 inactive
CCS(=O)(=O)N1[C@H](C#N)[C@@H](c2ccc(C#CC(C)C)cc2)[C@@H]1CO	none
C[C@@H]1CCCCO[C@@H](CN(C)C(=O)C2CCCCC2)[C@@H](C)CN([C@H](C)CO)C(=O)c2cc(NC(=O)Nc3ccc(C(F)(F)F)cc3)ccc2O1	T cruzi growth-1 117 | T cruzi growth-2 inactive | T cruzi growth-3 inactive | NIH3T3 tox inactive | NIH3T3 tox 2 26
CCCC#Cc1ccc([C@@H]2[C@@H](CO)N3CCCCN(Cc4cncnc4)C[C@H]23)cc1	none
C[C@@H]1CN([C@H](C)CO)C(=O)c2cc(NS(=O)(=O)c3cccs3)ccc2O[C@@H](C)CCCCO[C@H]1CN(C)Cc1ccccc1	none (no result: C diff HTS, T cruzi growth-1)
CC(=O)N1[C@@H]2Cn3c(cccc3=O)[C@H]1[C@@H](C(=O)N1CCc3ccccc3C1)[C@@H]2CO	none
CC(C)NC(=O)N(C)C[C@@H]1Oc2ccc(NS(=O)(=O)c3ccccc3)cc2CC(=O)N([C@@H](C)CO)C[C@@H]1C	none (no result: C diff HTS)
O=C(c1ccccc1)N1CC[C@@H]2[C@H](CO)Nc3ccc(C#Cc4cccc(F)c4)cc3[C@@H]21	none
CCCC#Cc1ccc2c(c1)O[C@H](CN(C)S(C)(=O)=O)[C@@H](C)CN([C@H](C)CO)S2(=O)=O	none
N#C[C@@H]1[C@@H](c2ccc(C3=CCCC3)cc2)[C@@H](CO)N1c1nc(-c2ccccc2)cs1	T cruzi growth-1 108 | T cruzi growth-2 96 | T cruzi growth-3 inactive | NIH3T3 tox inactive | NIH3T3 tox 2 inactive
C[C@@H]1CCCCO[C@@H](CN(C)C(=O)C2CCCCC2)[C@@H](C)CN([C@H](C)CO)C(=O)c2cc(NC(=O)Nc3ccc(F)cc3)ccc2O1	none
C[C@@H]1CN([C@H](C)CO)C(=O)Cc2cc(NC(=O)C3CCCCC3)ccc2O[C@H]1CN(C)S(=O)(=O)c1cccs1	none
Cc1nn(C)cc1NC(=O)C[C@H]1CC[C@H]2[C@@H](COc3ccc(NC(=O)C(C)C)cc3C(=O)N2C)O1	none
COc1ccc(-c2ccc([C@H]3[C@@H](CO)N4CCCCN(C(=O)c5ccc6c(c5)OCO6)C[C@H]34)cc2)cc1	T cruzi growth-1 101 | T cruzi growth-2 104 | T cruzi growth-3 inactive | NIH3T3 tox 49 | NIH3T3 tox 2 104
COc1cccc(-c2ccc([C@H]3[C@@H](CO)N(C(=O)Cc4ccccc4)[C@H]3C#N)cc2)c1	T cruzi growth-1 96.7 | T cruzi growth-2 95.7 | T cruzi growth-3 98.5 | NIH3T3 tox inactive | NIH3T3 tox 2 36.7
Cc1ccc(-c2ccc3c(c2)O[C@H](CN(C)Cc2ccccn2)[C@@H](C)CN([C@@H](C)CO)S3(=O)=O)cc1	T cruzi growth-1 117 | T cruzi growth-2 103 | T cruzi growth-3 inactive | NIH3T3 tox 83 | NIH3T3 tox 2 104
CN(C)CC#Cc1ccc([C@H]2[C@H](CO)N3CCCCN(S(=O)(=O)c4ccccc4)C[C@@H]23)cc1	none
COc1ccc(CNC(=O)C[C@@H]2C=C[C@H](NS(=O)(=O)c3cccc(OC)c3)[C@@H](CO)O2)cc1	none (no result: T cruzi growth-1, Pf Dd2 inh)
COc1ccc(NC(=O)Nc2ccc3c(c2)C(=O)N([C@H](C)CO)C[C@H](C)[C@@H](CN(C)C(=O)Nc2ccc(C(F)(F)F)cc2)OCCCC[C@H](C)O3)cc1	T cruzi growth-1 inconclusive, Pf Dd2 inh -90 | T cruzi growth-2 112 | T cruzi growth-3 107 | NIH3T3 tox inactive | NIH3T3 tox 2 inactive
COc1cccc(-c2ccc([C@H]3[C@@H](CO)N4CCCCN(Cc5cncnc5)C[C@@H]34)cc2)c1	none
COCC(=O)Nc1ccc2c(c1)OC[C@@H](C)N(Cc1cc(F)ccc1F)C[C@@H](C)[C@@H](OC)CN(C)C2=O	none (no result: C diff HTS)
CN(C)CC(=O)N1CC[C@H]2[C@@H]1c1cc(-c3ccccc3F)ccc1N(C)[C@H]2CO	none
COc1ccc(NC(=O)N(C)C[C@H]2Oc3ccc(NC(=O)CCN4CCOCC4)cc3CC(=O)N([C@@H](C)CO)C[C@H]2C)cc1	none (no result: T cruzi growth-1)
CO[C@@H]1CN(C)C(=O)c2ccc(NC(=O)C3CC3)cc2OC[C@H](C)N(CCC(F)(F)F)C[C@@H]1C	none (no result: C diff HTS, Pf Dd2 inh)
C[C@@H]1CN([C@@H](C)CO)S(=O)(=O)c2ccc(C#Cc3ccccc3)cc2O[C@H]1CN(C)S(C)(=O)=O	none
C[C@@H]1CN([C@H](C)CO)C(=O)c2cccc(NC(=O)CCCCCC(=O)Nc3ccccc3N)c2O[C@@H]1CN(C)S(C)(=O)=O	none (no result: T cruzi growth-1)
C[C@@H]1CN([C@@H](C)CO)S(=O)(=O)c2ccc(Br)cc2O[C@H]1CN(C)Cc1ccccn1	T cruzi growth-1 107! | T cruzi growth-2 inactive | T cruzi growth-3 inactive | NIH3T3 tox inactive | NIH3T3 tox 2 53
C[C@H](CO)N1C[C@H](C)[C@@H](CN(C)Cc2ccc(-c3ccccc3)cc2)Oc2c(NC(=O)c3nc4ccccc4s3)cccc2C1=O	T cruzi growth-1 inconclusive | T cruzi growth-2 105 | T cruzi growth-3 inactive | NIH3T3 tox inactive | NIH3T3 tox 2 inactive
COc1ccc(CN(C)C[C@H]2OCCCC[C@H](C)Oc3ccc(NC(=O)Nc4cccc5ccccc45)cc3C(=O)N([C@H](C)CO)C[C@H]2C)cc1	T cruzi growth-1 inconclusive, Pf Dd2 inh -89.9 | T cruzi growth-2 98.2 | T cruzi growth-3 106.2 | NIH3T3 tox inactive | NIH3T3 tox 2 55.4
OC[C@@H]1[C@H](c2ccc(/C=C/c3ccccc3)cc2)[C@H]2CN(Cc3cccnc3)CCCCN12	none
COc1ccc(CN(C)C[C@@H]2OCCCC[C@@H](C)Oc3ccc(NC(=O)c4ccncc4)cc3C(=O)N([C@@H](C)CO)C[C@H]2C)cc1	none
Cc1noc(C)c1S(=O)(=O)Nc1ccc2c(c1)C(=O)N([C@H](C)CO)C[C@@H](C)[C@H](CN(C)S(=O)(=O)c1ccc(Cl)cc1)OCCCC[C@@H](C)O2	T cruzi growth-1 103.6, Pf Dd2 inh inconclusive | T cruzi growth-2 106.8 | T cruzi growth-3 inactive | NIH3T3 tox inactive | NIH3T3 tox 2 inactive
